Drawing on PubChem BioAssay AID485346 (Sanford-Burnham Center for Chemical Genomics, 2010), this text covers inhibition for 58 compounds.

Structures are written as SMILES. Among all 330,000 compounds or so, about 10,000 (3%) were called active. Only a selection was taken, and actives are over-represented in it overall. A number with no mark means an inactive call.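 The calls were made as follows: active = inhibition of at least 50% at 8 µM in the primary screen; inactive = the rest.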

The assay deals with Protein Mdm4 (Homo sapiens) + E3 ubiquitin-protein ligase Mdm2 (Homo sapiens) (UniProt O15151+Q00987). Briefly: disruptors of Mdm2/MdmX RING complex – cell-based, luminescence, split luciferase, SaOS-2, uHTS, primary screen (AID 485346). The settings on record: SaOS-2 split-luciferase Mdm2/MdmX complementation, at 8 µM, stronger effect = higher value.
Chain of Protein Mdm4 (Homo sapiens) + E3 ubiquitin-protein ligase Mdm2 (Homo sapiens) (O15151 whole entry, looked up): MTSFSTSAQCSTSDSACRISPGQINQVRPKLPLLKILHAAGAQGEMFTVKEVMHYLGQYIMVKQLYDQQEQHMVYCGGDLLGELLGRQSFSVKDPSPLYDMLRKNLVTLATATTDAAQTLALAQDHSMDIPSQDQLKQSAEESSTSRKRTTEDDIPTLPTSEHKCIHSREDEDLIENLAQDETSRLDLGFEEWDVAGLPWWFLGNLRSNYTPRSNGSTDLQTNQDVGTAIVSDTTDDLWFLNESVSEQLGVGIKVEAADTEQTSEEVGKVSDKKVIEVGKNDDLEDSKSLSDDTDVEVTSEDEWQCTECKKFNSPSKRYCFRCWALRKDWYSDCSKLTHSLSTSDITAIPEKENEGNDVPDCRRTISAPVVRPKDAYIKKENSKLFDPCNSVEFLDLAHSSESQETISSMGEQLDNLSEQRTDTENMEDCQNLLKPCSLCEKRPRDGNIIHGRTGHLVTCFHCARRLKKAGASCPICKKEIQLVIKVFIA
Chain of Protein Mdm4 (Homo sapiens) + E3 ubiquitin-protein ligase Mdm2 (Homo sapiens) (Q00987 whole entry, looked up): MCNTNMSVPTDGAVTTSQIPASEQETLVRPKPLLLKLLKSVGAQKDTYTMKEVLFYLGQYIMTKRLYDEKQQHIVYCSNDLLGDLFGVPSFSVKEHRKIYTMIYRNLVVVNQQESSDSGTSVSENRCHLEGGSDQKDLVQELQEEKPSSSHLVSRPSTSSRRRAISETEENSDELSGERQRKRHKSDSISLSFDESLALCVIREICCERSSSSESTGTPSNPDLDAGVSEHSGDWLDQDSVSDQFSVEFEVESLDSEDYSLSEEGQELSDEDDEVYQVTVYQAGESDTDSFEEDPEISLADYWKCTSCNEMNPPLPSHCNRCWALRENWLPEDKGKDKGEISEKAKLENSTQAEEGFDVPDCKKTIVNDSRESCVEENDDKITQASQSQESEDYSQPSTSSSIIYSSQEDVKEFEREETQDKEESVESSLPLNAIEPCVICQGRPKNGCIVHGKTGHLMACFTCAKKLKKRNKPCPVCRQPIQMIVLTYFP
For the compound `CCOc1cc(-c2cc(-c3ccc(NC(C)=O)cc3)nc(N)c2C#N)ccc1O`, the inhibition was 62.3% (active).

For `CC(C)(C)OC(=O)CNC(=O)c1[nH]cnc1C(=O)N[C@@H](Cc1ccccc1)C(=O)OCc1ccccc1`, the inhibition is 9.35%.

On to `CN(C)c1ccc(C=C2C(=O)OC3(CCCC3)OC2=O)cc1`, for which the inhibition was -3.25%.

For `COc1ccc(CCNC(=O)/C(C#N)=C2\N=C(NC(=O)c3cccs3)c3ccccc32)cc1`, the inhibition is -11.7%.

For the compound `CCc1ccc2nc(N(CCCN(C)C)C(=O)c3ccc4c(c3)OCCO4)sc2c1`, the inhibition is 39.7%.

Take `COc1ccccc1CNS(=O)(=O)c1cc(C(=O)NCc2ccccn2)c(Cl)cc1Cl`: the inhibition was -21.7%.

As to `O=C(CN1C(=O)CCS(=O)(=O)c2ccccc21)NCc1ccc(F)cc1`, the inhibition was 13.2%.

Regarding `COc1ccc(Br)cc1CN(C)C(=O)C1CC(=O)N(C2CCCC2)C1` (stereo not drawn), the inhibition was 9.72%.

With `O=C(Nc1ccc2c(c1)OCCO2)C1CCCC1`, the inhibition is 55% (active).

Regarding `O=C(NC(=O)N1CCSCC1)c1c(Cl)cccc1Cl`, the inhibition is -31.4%.

For the compound `Fc1ccccc1-c1cc2cc3c(cc2cn1)OCO3`, the inhibition is -231%.

Regarding `Cc1nnc(NC(=O)Nc2ccc(Cl)c(Cl)c2)s1`, the inhibition is 95.2% (active).

Consider `COC(c1ccccc1)c1nnc(CCC(=O)N2CCN(CCOc3ccccc3)CC2)o1` (stereo not drawn), for which the inhibition was -18.9%.

Turning to `O=[N+]([O-])c1c(NCCO)cc(Sc2nc3ccccc3s2)c2nonc12`, the inhibition is 50.1% (active).

Regarding `COc1ccc(Cl)cc1NC(=O)CN(C)Cc1ccc(OC)c(OC)c1`, the inhibition was 29.4%.

For `Cc1[nH]n(-c2ccccc2)c(=O)c1/C=N/NC(=O)c1ccoc1C`, the inhibition was 37.2%.

On to `Cc1ccccc1C(OCCN(C)C)C1CCCCC1` (stereo not drawn), for which the inhibition was 25.8%.

Turning to `CN(C(=O)c1cccc(NC(=O)Cc2ccc([N+](=O)[O-])cc2)c1)C1CCC1`, the inhibition was 15.3%.

Regarding `CCN1/C(=C\c2ccc3ccccc3[n+]2CC)Sc2cc(C)ccc21`, the inhibition is 77.1% (active).

Take `CCOc1ccc(-n2cnc3c(=O)[nH]c(N)nc32)cc1`: the inhibition is -4.14%.

Consider `C/C(=N\NC(=S)NCc1ccccc1)c1ccc(Cl)cc1`, for which the inhibition is 12.3%.

Regarding `CCOC(=O)c1ccccc1NC(=O)CSc1nc2ccccc2c(=O)[nH]1`, the inhibition is 10.1%.

Consider `CCc1ccc(NC(=O)c2ccc(Cn3cc([N+](=O)[O-])cn3)cc2)cc1`, for which the inhibition was 7.69%.

Turning to `Cc1ccc(C)c(NS(=O)(=O)c2c(C)[nH]c(C)c2C(=O)N2CCCCC2)c1`, the inhibition was -0.656%.

Consider `COC(=O)c1c(NC(=O)COc2ccc(Cl)cc2Cl)sc2c1CC(C)(C)NC2(C)C`, for which the inhibition is 100% (active).

`Cc1cnc(C(=O)N2CCCC(N3CCN(c4ccccc4F)CC3)C2)cn1` (stereo not drawn): the inhibition is 1.8%.

For the compound `COC(=O)[C@]1(C)N[C@H](CN(C)C(=O)c2ccc(C(C)(C)C)cc2)[C@@H]2C(=O)N(C)C(=O)[C@@H]21`, the inhibition is 4.61%.

Regarding `CS(=O)(=O)c1ccc2nc(NC(=O)c3ccc(N4CCCC4=O)cc3)sc2c1`, the inhibition was 56.8% (active).

Regarding `CCOc1ccc2c(=O)c(-c3ccc4c(c3)OCCCO4)c(C)oc2c1`, the inhibition is 19.6%.

For the compound `Cc1cccc([C@H]2[C@@H]3C=CC[C@@H](C)[C@@H]3C(=O)N2Cc2ccccc2)c1`, the inhibition is 16.7%.

On to `CCOC(=O)C1=CN(Cc2ccc(Br)cc2)S(=O)(=O)NC1C` (stereo not drawn), for which the inhibition was 12.1%.

Take `Cc1cccc(NC(=O)c2nc(S(=O)(=O)Cc3ccccc3)ncc2Cl)c1`: the inhibition was 97.5% (active).

Turning to `CC(C)C1C2=C(CC(C)(C)CC2=O)ON1c1ccccc1` (stereo not drawn), the inhibition is 16.1%.

Regarding `CC(=O)Nc1ccc(NC(=O)C(C)OC(=O)c2ccccc2C(=O)c2ccc(Cl)c([N+](=O)[O-])c2)cc1` (stereo not drawn), the inhibition is 98.6% (active).

On to `CC(=O)c1c(C)[nH]c(C(=O)OCC(=O)Nc2c(C)n(C)n(-c3ccccc3)c2=O)c1C`, for which the inhibition is 11.3%.

As to `Cc1ccc(C(C)C)cc1OCC(=O)Nc1ccccc1N1CCCC1`, the inhibition is 28.7%.

Turning to `CC(C(=O)NC1CCCC1)N1CCN(S(=O)(=O)c2ccccc2Cl)CC1` (stereo not drawn), the inhibition was -17.2%.

For `Cc1cccc(NC(=O)CSC(N)=O)c1C`, the inhibition was 2.96%.

Regarding `Cc1ccc(S(=O)(=O)N2CCCCC2)cc1NC(=O)CCNC(=O)c1ccccc1`, the inhibition was -6.37%.

`CCN1C(=O)[C@@H]2[C@@H](c3ccc(-c4ccc(OC)cc4)c(OC)c3)N3CCC[C@@]3(C(=O)OC)[C@@H]2C1=O`: the inhibition is 28.1%.

With `CCOC(=O)C1=C(C)c2ccccc2OC1(C)C(=O)OCC` (stereo not drawn), the inhibition was 11.2%.

In the case of `CN(C)CCCN(C(=O)c1ccc(S(=O)(=O)N2CCCc3ccccc32)cc1)c1nc2ccc(F)cc2s1`, the inhibition is 76% (active).

For `COCCCC1CCN(C(=O)C2CCC(=O)N(C3CCCCCC3)C2)CC1` (stereo not drawn), the inhibition is 27.9%.

Regarding `COC(=O)[C@@H]1C[C@@]2(O)[C@H](O)[C@H](O)[C@H](O)C[C@H]2N1Cc1ccc(C)s1`, the inhibition was 7.36%.

Turning to `CC1CC(=O)Nc2ccccc2N1C(=O)COc1ccc2cc(Br)ccc2c1` (stereo not drawn), the inhibition was 20%.

Turning to `CC(NC(=O)COC(=O)C1CCN(S(=O)(=O)c2ccccc2C(F)(F)F)CC1)c1ccccc1` (stereo not drawn), the inhibition is -7.62%.

For `Cc1cc(=O)oc2cc(OCC3CC(c4ccccc4Cl)=NO3)ccc12` (stereo not drawn), the inhibition is 63.9% (active).

On to `Cc1c(Cl)cccc1NC(=S)NCC(O)c1ccccc1` (stereo not drawn), for which the inhibition was -14.3%.

Take `Cc1cccn2c(=O)c3cc(C(=O)NCC4CCCO4)c(=N)n(Cc4ccc(F)cc4)c3nc12` (stereo not drawn): the inhibition was 19.6%.

`Cc1cc(NCc2cccnc2)no1`: the inhibition was 0.68%.

Take `Cc1cn(C2OC[C@@H](O)[C@@H]2CO)c(=O)[nH]c1=O` (stereo partly drawn): the inhibition is -25.3%.

`CN(CC1CCCO1)S(=O)(=O)c1ccc(C(=O)Nc2ccc(F)cc2)cc1` (stereo not drawn): the inhibition was 14.6%.

`NC(=O)c1nsc(C(=O)N(CCCN2CCOCC2)C(C(=O)NC2CCCCC2)c2ccc(Cl)cc2)c1N` (stereo not drawn): the inhibition was -0.899%.

Take `COc1ccccc1CN(C)C(=O)C1(c2ccc(Cl)cc2)CC1`: the inhibition is 14.8%.

As to `COc1ccccc1-c1c(C#N)c(N)nc2c1CCC2`, the inhibition was -4.18%.

Regarding `CCOc1ccc(CN2CCC(n3nccc3NC(=O)C3CC3)CC2)cc1CO`, the inhibition is 20%.

On to `Cc1ccc(NC(=O)CSc2cccc3cccnc23)c(C)c1`, for which the inhibition was 28.1%.

Consider `CC(=O)Nc1ccc(NC(=O)C2CCCN(S(=O)(=O)c3ccc(Cl)cc3)C2)cc1` (stereo not drawn), for which the inhibition was 55.6% (active).
